In the library only some 4.2% were active in any assay of this set; here they are far more common.
V-ATPase pHluor: alters yeast V-ATPase proton transport; 350,000 tested, 0.37% active; S. cerevisiae, pHLuorin cytosolic pH fluorescence; response, % at 10 µM; in the data active = response mostly above about 7.3%, no sharp cut-off; inactive = mostly below about 5.4%; also: actives read high
NLRP3 yeast inh: inhibitors of NALP3 inflammasome in yeast; Yeast reconstituted NLRP3/ASC/caspase-1, beta-gal luminescence, 24 h; 330,000 tested, 0.39% active; inhibition, % at 10 µM;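 active = inhibition of 50% or more; inactive = inhibition below 50%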
tim23-1 inh: inhibits growth of tim23-1 mutant yeast; inhibition, % at 20 µM; 330,000 tested, 1.3% active; S. cerevisiae tim23-1 growth, BacTiter-Glo luminescence, 24 h; AID 463212;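 active = growth inhibition of the mutant yeast at or above 50%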;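 also: temperature-sensitive mutant grown at 25 °C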
TIM10 inh: TIM10 yeast growth inhibition; S. cerevisiae TIM10 strain growth, BacTiter-Glo luminescence, 24 h; inhibition, % at 10 µM; 330,000 tested, 1.4% active;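 active = inhibition of 40% or more at the single tested concentration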;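 also: wild-type TIM10 isogenic control strain grown at permissive 25 °C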
NALP1 inh: inhibitors of NALP1 inflammasome in yeast; inhibition, % at 10 µM; S. cerevisiae NALP1/ASC/caspase-1 growth, X-gal OD620, 72 h; AID 2071; 280,000 tested, 0.61% active; in the data active = inhibition mostly above about 24%, no sharp cut-off; inactive = mostly below about 32%
tim10-1 inh: growth inhibitors of tim10-1 mutant yeast; S. cerevisiae tim10-1 ts strain growth, BacTiter-Glo, 24 h; inhibition, % at 20 µM; 330,000 tested, 2.2% active;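 active = inhibition of at least 40%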;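 also: mutant grown at 25 °C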
VATPase regulator: modulates yeast V-ATPase proton transport. shares compounds with V-ATPase pHluor. S. cerevisiae pHLuorin cytosolic pH. response, % at 10 µM. 980 tested, 2% active. AID 602197; in the data active = response above about 24%
Of the large screens only hits and unclear results are named; the others gave an inactive call (follow-up assays come after a bar, where shown).

CN(C)CCCN(C(=O)c1ccc2c(c1)CCCC2)c1nc2ccc(F)cc2s1	V-ATPase pHluor 19, NALP1 inh 47 | VATPase regulator inactive
COCCN1CCN(C(=O)C2CCC(=O)N(CCc3cccc(F)c3)C2)CC1 (stereo not drawn)	V-ATPase pHluor 7.4 | VATPase regulator inactive
CN(CC(=O)Nc1cccc(Cl)c1)C1=NS(=O)(=O)c2ccccc21	none (no result: NALP1 inh)
CC(C)(C)n1cnc(C(N)=O)c1N	V-ATPase pHluor 9.5 | VATPase regulator inactive
Cc1ccc(NC(=S)N(Cc2ccc(Cl)cc2)Cc2ccc(C(=O)O)cc2)cc1Cl	none
Cc1c(-n2c(SCC(=O)O)nnc2-c2ccccc2Br)c(=O)n(-c2ccccc2)n1C	V-ATPase pHluor 7.1 (no result: NALP1 inh) | VATPase regulator inactive
Cc1cccc(C)c1NC(=O)CNC(=O)c1ccncc1	V-ATPase pHluor 8.3 | VATPase regulator inactive
COCCCNC(=O)c1c(N)n(/N=C/c2cccnc2)c2nc3ccccc3nc12	none
CC1=C(C(N)=O)C(c2cccc(O)c2)n2nc(CCCO)nc2N1 (stereo not drawn)	V-ATPase pHluor 7.2 | VATPase regulator inactive
C[C@H](CO)N1C[C@H](C)[C@@H](CN(C)Cc2cccc3c2OCCCO3)OCc2cnnn2CCCC1=O	V-ATPase pHluor 9.4 (no result: NLRP3 yeast inh, tim23-1 inh, TIM10 inh, NALP1 inh, tim10-1 inh) | VATPase regulator inactive
Cc1onc(-c2ccccc2)c1C(=O)c1c[nH]c(C(=O)NCc2ccncc2)c1	V-ATPase pHluor 10.8 | VATPase regulator inactive
COc1ccc(OC)c(-n2c(SCC(=O)NCc3ccco3)nnc2-c2c[nH]c3ccccc23)c1	V-ATPase pHluor 12 | VATPase regulator inactive
Cc1ccc2oc(=O)c3cc(C(=O)NCCCN4CCCCCC4)sc3c2c1	none
O=C(Nc1ccc(NC(=O)N2CCN(c3ccccc3O)CC2)cc1)N1CCN(c2ccccc2O)CC1	none
CCN(CC(=O)NCc1cccs1)CC(=O)Nc1ccccc1C	none (no result: NALP1 inh)
